The campaign covered roughly 320,000 compounds. About 22,000 (6.9%) were called active. Where a call stands in place of a potency, no number is given. Inconclusive results (about 27%) are left out. Calls come from the whole dose curve; as a rule, active = well fitted inhibition curve with a large enough effect; inconclusive = small, poorly fitted or top-dose-only effect, or another doubt; inactive = no such curve, though single readings can be large or run the other way. Many of the other results were omitted from the sample, so actives are more common in it than they were.
Potency is the fitted concentration of half-maximal effect.

This assay is described as follows: Primary qHTS for delayed death inhibitors of the malarial parasite plastid, 96 hour incubation. The note with it: P. falciparum luciferase reporter growth; series mostly up to 28.7 µM. In a few lines:
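Cell-based qHTS: luciferase-tagged P. falciparum in erythrocytes (2% hematocrit, 0.05% parasitemia final) incubated with compounds for 96 hours, 37 C, 5% CO2; luciferase detection reagent then added and luminescence measured.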
In general terms: Quantitative high-throughput screening tests each substance at several concentrations.
Turning to `CCN(CC)c1ccc(/C=N/NC(=O)CNC(=O)c2cccs2)cc1`, the Potency entry was “inactive”.
Consider `Cc1nc2c(c(=O)n1Cc1ccco1)c1nc3ccccc3nc1n2Cc1ccccc1`, for which the activity change, negative = inhibition is 27.6% [at 5.75 µM] (inactive).
Turning to `CCCOc1ccc(NC(=O)CC2C(=O)N(C)C(=S)N2Cc2ccc3c(c2)OCO3)cc1` (stereo not given), the Potency is 0.329 µM (active).
Regarding `COc1ccc2[nH]c(=O)c(CN(CC3CCCO3)C(=O)Nc3ccccc3)cc2c1` (stereo not given), the Potency result was “inactive”.
The same measure, in the same setting: for `COc1cc(C)cc(CN2CCC(Cc3ccccc3)CC2)c1O` the value was 1.17 µM (active); for `O=S(=O)(NCCc1ccccn1)c1cc(Cl)cc(Cl)c1O`, “inactive”; for `CCOc1ccc(CN2CCC(n3nccc3NC(=O)C3CC3)CC2)cc1CO`, “inactive”.
With `O=P(O)(CN1CCCCCC1)C1Cc2ccccc2C1`, the Potency result was “inactive”.
The same measure, in the same setting: for `CC(C)Cn1c(N)c(C(=O)COC(=O)C2CCCN2C(=O)c2cccs2)c(=O)n(C)c1=O` (stereo not given) the value was “inactive”; for `O=C(c1ccc(Cn2cc([N+](=O)[O-])cn2)o1)N1CCCC1`, “inactive”; for `O=C(Oc1ccc(-c2nnco2)cc1)c1ccc(F)c(S(=O)(=O)N2CCOCC2)c1`, “inactive”.
Same read-out and setting: for `CCOC(=O)NN1C(=O)c2ccccc2NC1c1ccccc1O` (stereo not given) the value was 14.7 µM (active).
Same read-out and setting: for `Cc1ccc(NC(=O)Cc2nc(COC(=O)C(C)NS(=O)(=O)c3ccc(C)cc3)cs2)cc1` (stereo not given) the value was “inactive”; for `O=C(CCCCO)c1ccc(O)c(Cl)c1`, “inactive”.
On to `O=S(=O)(c1cnccc1N1CCN(/N=C/c2ccc(Br)cc2)CC1)N1CCCCC1`, for which the Potency result is “inactive”.
The same measure, in the same setting: the same measure for `COc1ccc(OCCCC(=O)NCCc2ccccc2)cc1`: “inactive”; for `CC(NC(=O)CN(C)S(=O)(=O)c1ccc(F)cc1)C1CC2CCC1C2` (stereo not given): “inactive”.
Same read-out and setting: the same measure for `CCCCN(C)CCCNC(=O)c1cc(-c2cccs2)nc2ccccc12`: “inactive”; for `Cc1ccc(Cc2nnc(SCC(=O)Nc3ccccc3C)[nH]c2=O)cc1`: “inactive”; for `COc1ccccc1/C=C/C(=O)NC1CC2CCC1C2` (stereo not given): “inactive”.
For `Brc1ccc(C2CC(c3ccccc3)=Nc3ccccc3N2)cc1` (stereo not given), the Potency result was “inactive”.
On the same count and under the same terms, for `COc1cc(/C=N/NC(=O)CNC(=O)c2ccncc2)ccc1OC(C)=O` the value was “inactive”; for `CC(C)C(=O)Nc1oc(-c2ccccc2)cc1C#N`, 2.08 µM (active).
Same read-out and setting: the same measure for `O=C(NCCS(=O)(=O)NCc1ccc(F)cc1)c1ccccc1`: “inactive”; for `CC1(C)NC(=O)N(CC(=O)N2CCN(S(=O)(=O)c3ccccc3F)CC2)C1=O`: “inactive”.
The same measure, in the same setting: the same measure for `CCC(=O)N1c2ccc(S(=O)(=O)NCc3ccco3)cc2CC1C` (stereo not given): “inactive”; for `O=C(Nc1ccn(Cc2ccc(F)cc2)n1)c1ccncc1`: 9.28 µM (active); for `CS(=O)(=O)N1CCN(CC(=O)NC2CCCC2)CC1`: “inactive”.
Consider `CCn1nccc1C(=O)Nc1ccc(S(=O)(=O)NC23CC4CC(CC(C4)C2)C3)cc1`, for which the Potency was 6.57 µM (active).
Same read-out and setting: for `Cc1cccc(OCC(=O)Nc2ccc(NC(=O)c3ccco3)c(C)c2)c1` the value was “inactive”.
On the same count and under the same terms, the same measure for `COc1ccccc1N1CCN(Cc2cc(OC)c3c(c2)OCO3)CC1`: “inactive”.
The same measure, in the same setting: the same measure for `O=C(O)C1CCCCC1C(=O)N1CCN(S(=O)(=O)c2ccc(F)cc2)CC1` (stereo not given): “inactive”.
Consider `CC(C)(C)c1ccc(Cn2nnc3c(=O)[nH]c(C4CCCN(C(=O)c5ccco5)C4)nc32)cc1` (stereo not given), for which the Potency result was “inactive”.
Regarding `Cc1ccc(C)c(NC(=O)C(OC(=O)c2ccc(C)s2)c2ccccc2)c1` (stereo not given), the Potency was 2.94 µM (active).
Still for that read-out and setting: the same measure for `COCc1cc(C)n(CC(=O)NCC2CCCO2)c(=O)c1C#N` (stereo not given): “inactive”.
Same read-out and setting: for `Cc1ccc(S(=O)(=O)NCCC(=O)NC2CCN(Cc3ccccc3)CC2)cc1` the value was “inactive”; for `Cc1c(NC(=O)c2cc(-c3ccc(Br)cc3)on2)c(=O)n(-c2ccccc2)n1C`, “inactive”; for `Cc1ccc(CCNC(=O)c2ccc3nc4ccccc4c(=O)n3c2)cc1`, “inactive”.
Still for that read-out and setting: the same measure for `Cc1ccc(CNS(=O)(=O)c2ccc3c(c2)N(C)CCO3)cc1`: “inactive”; for `Cc1[nH]n(C(N)=S)c(=O)c1N=Nc1ccc(Cl)cc1Cl`: “inactive”.
Consider `CCOC(=O)C1(Cc2ccc(O)cc2)NC(c2ccccc2F)C2C(=O)N(C)C(=O)C21` (stereo not given), for which the Potency entry is “inactive”.
On the same count and under the same terms, the same measure for `CCOC(=O)C1(CCOc2ccccc2)CCN(Cc2cc(OC)cc(OC)c2)CC1`: “inactive”.
On to `COc1ccccc1CNS(=O)(=O)c1cc(C(=O)NCc2ccccn2)c(Cl)cc1Cl`, for which the Potency entry is “inactive”.
Still for that read-out and setting: the same measure for `COc1nc(Oc2ccc(=O)n(C)n2)nc(N(C)C)n1`: 3.7 µM (active); for `O=C(NC1(C(F)(F)F)NC(=O)N(C2CCCCC2)C1=O)c1ccco1` (stereo not given): “inactive”.
On the same count and under the same terms, the same measure for `Cc1ccc(C)c(N2CCN(C(=O)Cn3ncn4cccc4c3=O)CC2)c1`: “inactive”; for `COc1ccc(-n2c(SCC(=O)OC(C)C)nnc2-c2ccccn2)cc1`: 2.08 µM (active); for `Cc1cccc(C(=O)Nc2ccc(Oc3cnccn3)cc2)c1`: “inactive”.
The same measure, in the same setting: for `COC(=O)c1c(NC(=O)c2ccccc2F)sc2c1C(C(=O)OC)CC2` (stereo not given) the value was “inactive”; for `Cc1cc(NC(=O)C(C)SCC(=O)Nc2ccccc2N2CCCCC2)no1` (stereo not given), 9.28 µM (active); for `COc1ccc(NC(=O)CN2C(=O)CSc3ccc(S(=O)(=O)N4CCC(C)CC4)cc32)cc1`, “inactive”.
With `N#Cc1c(-c2ccccc2)c(-c2ccccc2)n[nH]c1=O`, the Potency result was “inactive”.
In the case of `COCCn1cnc2c1c(=O)n(CC(=O)NN)c(=O)n2Cc1ccccc1`, the Potency entry is “inactive”.
The same measure, in the same setting: the same measure for `COc1ccc2c(c1)C(NS(=O)(=O)OCC(Cl)(Cl)Cl)CCC2` (stereo not given): “inactive”; for `Cc1ccc(C(=O)NC2CCCC(C)C2C)cc1S(=O)(=O)N1CCCCC1` (stereo not given): 14.7 µM (active).
Same read-out and setting: for `COc1ccc(CCNC(=O)CN(C)S(=O)(=O)c2ccc3nc(C)sc3c2)cc1OC` the value was “inactive”; for `COc1ccc(C2C(C(=O)N3CCN(c4ccc(OC)cc4)CC3)c3ccccc3C(=O)N2C)cc1` (stereo not given), “inactive”.
On the same count and under the same terms, the same measure for `COc1cc([N+](=O)[O-])cc([N+](=O)[O-])c1NC(=O)N1CCOCC1`: “inactive”; for `O=C(c1ccc(F)c(S(=O)(=O)N2CCOCC2)c1)N(CCc1ccccc1)Cc1ccccc1`: 2.62 µM (active).
Take `C/C(=N\N(C)C)c1ccc(OCCOc2ccc([N+](=O)[O-])cc2)cc1`: the Potency entry is “inactive”.
Still for that read-out and setting: the same measure for `COc1ccc(C(=O)OCC(=O)NCCCc2ccccc2)cc1OC`: “inactive”.
On the same count and under the same terms, the same measure for `CC1CC(NC(=O)/C(C#N)=C/c2ccc[nH]2)CC(C)(C)C1` (stereo not given): 3.29 µM (active); for `CCCc1nn(C)c2c(=O)[nH]c(-c3cc(S(N)(=O)=O)ccc3OCC)nc12`: “inactive”.
As for `CCOC(=O)c1cnc(COc2ccccc2Cl)[nH]c1=O`, the Potency entry is “inactive”.
As for `O=[N+]([O-])c1cc(C(F)(F)F)ccc1NCCc1ccncc1`, the Potency result is “inactive”.
The same measure, in the same setting: the same measure for `CCOC(=O)CNc1nc(Cl)nc(Nc2ccc(OC)cc2OC)n1`: “inactive”; for `CC(C)(CNCC(O)c1ccccc1)N1CCOCC1` (stereo not given): 5.86 µM (active).
The same measure, in the same setting: for `C[C@H](NC(=O)c1nc[nH]c1C(=O)NCC(=O)OC(C)(C)C)C(=O)OCc1ccccc1` the value was “inactive”; for `CN(C)CCCN1C(=O)CSC1c1ccc([N+](=O)[O-])cc1` (stereo not given), “inactive”; for `O=C(/C=C/c1cccc(C(F)(F)F)c1)N1CCN(c2ccccn2)CC1`, “inactive”.
Still for that read-out and setting: the same measure for `CCOc1ccc(-n2c(SCC(=O)OC)nc3sc4c(c3c2=O)CCN(C)C4)cc1`: 0.828 µM (active).
On to `COC(=O)c1ccccc1NC(=O)CSc1nc2c(c(=O)[nH]1)CCC2`, for which the Potency entry was “inactive”.
With `COc1ccc(C2CC(=O)NC(=O)C2)cc1`, the Potency entry is “inactive”.
The same measure, in the same setting: the same measure for `COCCCNC(=O)Cn1c(=O)n(Cc2ccccc2Cl)c(=O)c2cc(OC)c(OC)cc21`: “inactive”; for `Cc1cc(OC(C)C(=O)Nc2ccc(S(=O)(=O)Nc3onc(C)c3C)cc2)cc(C)c1Cl` (stereo not given): 8.28 µM (active).
Still for that read-out and setting: for `CC(=O)c1sc(NC(=O)c2ccc(C)cc2)nc1C` the value was “inactive”; for `CCOC(=O)C1=C(COC(=O)[C@H](C)NS(=O)(=O)c2ccccc2F)NC(=O)NC1C` (stereo not given in full), “inactive”.
Still for that read-out and setting: the same measure for `CCc1ccccc1NC(=O)CCOc1ccccc1`: “inactive”; for `Cc1cc(C)cc(C(=O)NCCN2CCOCC2)c1`: “inactive”; for `COc1cc(NS(=O)(=O)c2ccc(NC(=S)NC(=O)c3ccc(Br)cc3)cc2)ncn1`: “inactive”.
With `O=C(c1cccc(S(=O)(=O)N2CCOCC2)c1)N1CCOCC1`, the Potency entry was “inactive”.
Still for that read-out and setting: for `CC(=O)c1nnn(-c2ccc(Cl)cc2C#N)c1C` the value was “inactive”; for `N#CCCN(C(=O)COC(=O)C1CCN(c2ccc(C(F)(F)F)cn2)CC1)c1ccc(F)cc1`, “inactive”.
The same measure, in the same setting: for `Cc1ccccc1CSCC(=O)NC(=O)NC(C)(C)C` the value was 10.4 µM (active).
Still for that read-out and setting: for `O=C(Nc1ccccc1-c1nc2ccccc2[nH]c1=O)c1cccs1` the value was “inactive”; for `CCc1cccc(NC(=O)COC(=O)C2CCN(c3ccc(C(F)(F)F)cn3)CC2)c1`, “inactive”; for `O=[N+]([O-])c1ccc(Sc2n[nH]c(-c3ccco3)n2)nc1`, “inactive”.
In the case of `NC(=O)C1CCN(CC(O)CSc2ccc(F)cc2)CC1` (stereo not given), the Potency entry was “inactive”.
For `Cc1nn(-c2ccccn2)c2c1C(c1ccncc1)C1=C(CC(C)(C)CC1=O)N2` (stereo not given), the Potency was 5.86 µM (active).
On the same count and under the same terms, the same measure for `CCOC(=O)C1CCN(c2ncnc3c2c(-c2ccccc2)cn3-c2ccc(C)cc2)CC1`: “inactive”; for `COc1ccc(C/C(C)=N/NC(=O)c2ccncc2)cc1`: “inactive”; for `COc1ccc(NC(=O)CSCc2ccc([N+](=O)[O-])cc2)cc1OC`: “inactive”.
Regarding `CC(C)CCNC(=O)c1cccnc1Sc1ccccc1`, the Potency entry is “inactive”.
Same read-out and setting: the same measure for `COc1ccccc1CNC(=O)COn1nnc2ccc(S(=O)(=O)N3CCOCC3)cc21`: “inactive”; for `CCOc1ccc(N2CC(C(=O)NCCN3C(=O)S/C(=C\c4cccnc4)C3=O)CC2=O)cc1` (stereo not given): “inactive”; for `CC(NC(=O)C1CCC(CNc2c(N3CCOCC3)c(=O)c2=O)CC1)c1ccccc1` (stereo not given): 13.1 µM (active).
On the same count and under the same terms, for `O=C(Nc1ccc(OCC(=O)N2CCOCC2)cc1)c1cc(F)c(F)cc1Cl` the value was “inactive”; for `O=C(CSC1=NS(=O)(=O)c2cc(F)ccc2N1)Nc1ccccc1F`, “inactive”; for `O=C1c2cccc3c([N+](=O)[O-])ccc(c23)C(=O)N1CC1CCCO1` (stereo not given), 10.4 µM (active).
Still for that read-out and setting: for `Cc1ccc(S(=O)(=O)NC(=O)Nc2nc(-c3ccc(F)c(F)c3)cs2)cc1` the value was “inactive”.

Source of the values: PubChem BioAssay AID504834 (National Center for Advancing Translational Sciences (NCATS), 2011).
